High-throughput results: PubChem, National Center for Advancing Translational Sciences (NCATS)
rTrxR1 inhibitor: qHTS Assay for Inhibitors of Mammalian Selenoprotein Thioredoxin Reductase 1 (TrxR1): qHTS; hit rate 1% among 390,000; Thioredoxin reductase 1, cytoplasmic (Rattus norvegicus), O89049; Potency, µM (titrated, usually from 114 µM), for the others: top-dose activity change, negative = inhibition, actives largely listed as inhibitors; recombinant rTrxR1, NADPH fluorescence consumption, selenite substrate; further: potency means the concentration at half of the fitted maximal effect; nearly all actives have a fitted effect of over 65% in size
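Rat TrxR1 (90 nM in the dispensed reagent) was pre-reduced with 400 uM NADPH for 5 min at room temperature, then incubated with compound for 15 min. After 400 uM selenite was added, NADPH fluorescence (Ex 340/Em 450 nm) was followed for 8 min.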
TrxR1 substrate: qHTS Assay for Substrates of Mammalian Selenoprotein Thioredoxin Reductase 1 (TrxR1): qHTS. purified TrxR1 substrate turnover, NADPH consumption readout. Thioredoxin reductase 1, cytoplasmic (Rattus norvegicus), O89049. hit rate 0.01% among 390,000. Potency, µM (series often up to 114 µM), for inactives: at the highest dose activity change, negative = substrate turnover; further: potency means the concentration at half of the fitted maximal effect; nearly all actives have a fitted effect of over 50% in size
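Rat TrxR1, dispensed at 90 nM, was prereduced with 400 uM NADPH (final) for 5 min at ~22 deg C, then incubated with compound 15 min before 400 uM selenite. A first-read NADPH fluorescence drop versus no-compound background flagged substrates.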
Coupling enz: qHTS Assay for Inhibitors of Fructose-1,6-bisphosphate Aldolase from Giardia Lamblia: Coupling assay counterscreen; coupling enzyme system counterscreen, AmpLite Red fluorescence; activity change, negative = inhibition, % at 58.2 µM, hits read low; hit rate 0.67% among 290,000; AID 2472, 2010; in the data active means activity change below about -30%
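Compounds tested against the coupling enzymes alone at 57.5 uM final; readout was AmpLite Red fluorescence (525/598 nm) after 20 min at RT.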
VP16 counter: VP16 counterscreen qHTS for inhibitors of ROR gamma transcriptional activity; Drosophila S2 Gal4-VP16 UAS-luciferase, luminescence, 20 h; Potency, µM (highest dose often 53.6 µM), for the others: at the top dose activity, negative = inhibition, actives largely listed as inhibitors; hit rate 3.5% among 310,000; AID 2546, 2010;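 further: Gal4-VP16 expression switched on by copper sulfate through the metallothionein promoter; potency means the concentration at half of the fitted maximal effect; nearly all actives have a fitted effect of over 50% in size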
RORg inh: qHTS for inhibitors of ROR gamma transcriptional activity; Drosophila S2 Gal4-RORgamma UAS-luciferase reporter, 20 h; Potency, µM (doses to about 53.6 µM), without a hit: top-dose activity change, negative = inhibition, hits mostly inhibitors; hit rate 5.4% among 310,000; further: potency means the concentration at half of the fitted maximal effect; nearly all actives have a fitted effect of over 60% in size
Target sequence (P51450 whole entry, looked up, the tested form may be a part): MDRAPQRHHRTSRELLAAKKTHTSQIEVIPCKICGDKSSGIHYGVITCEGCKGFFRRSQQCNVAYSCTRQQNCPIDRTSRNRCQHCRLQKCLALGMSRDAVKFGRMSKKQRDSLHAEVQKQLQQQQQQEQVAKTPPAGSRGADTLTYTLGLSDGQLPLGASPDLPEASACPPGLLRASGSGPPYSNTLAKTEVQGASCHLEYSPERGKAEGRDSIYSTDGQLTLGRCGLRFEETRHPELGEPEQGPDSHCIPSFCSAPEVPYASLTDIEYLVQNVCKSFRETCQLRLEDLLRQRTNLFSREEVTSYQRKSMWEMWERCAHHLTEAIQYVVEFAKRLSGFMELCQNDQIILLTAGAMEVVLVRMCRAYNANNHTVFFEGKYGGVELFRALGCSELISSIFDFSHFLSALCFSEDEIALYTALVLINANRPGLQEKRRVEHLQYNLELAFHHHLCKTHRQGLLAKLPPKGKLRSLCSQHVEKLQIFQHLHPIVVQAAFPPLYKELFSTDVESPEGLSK
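A Gal4/UAS one-hybrid system in insect cells: metallothionein-promoter Gal4–ROR gamma fusion plus Photinus luciferase reporter. Copper sulfate 700 uM final, 20 hr ambient incubation, luminescent detection after 10 min with reagent.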
GALK inh: qHTS Assay for Inhibitors of Human Galactokinase (GALK); hit rate 0.007% among 270,000; Purified GALK, Kinase-Glo residual ATP luminescence; AID 1868, 2009; Potency, µM (highest dose often 57.5 µM), for inactives: at the highest dose activity change, negative = inhibition, hits mostly inhibitors; further: potency means the concentration at half of the fitted maximal effect
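Galactose (100 uM) and ATP (35 uM) were turned over by 5 nM GALK for 1 h at RT. Kinase-Glo Plus then converted the remaining ATP into a luminescent signal.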
An asterisk follows results filed as active; ? = inconclusive; nt = no result shown; ! = not active in a repeat; [ ] = remark or other dose. In the library only some 5.9% were active in any assay of this set; here they are far more common. Unless noted, the call rests on the fitted dose curve; in most records, active means well fitted curve in the direction sought with a large enough effect; inconclusive means small, poorly fitted or top-dose-only effect, or another doubt; inactive means no such curve, though single readings can be large; an effect the other way counts as inactive or inconclusive. On the % scale 0 is the no-effect control and ±100 the full control effect.

SMILES	rTrxR1 inhibitor	TrxR1 substrate	Coupling enz	VP16 counter	RORg inh	GALK inh
CCOC(=O)c1[nH]c2cc(OC)c(OC)cc2c1NC(=O)C(C)N1CCN(Cc2ccccc2)CC1 (stereo not drawn)	-18%	90%	-6	-25%	0%	2%
C/C(Cl)=C\Cn1c(O)c(N=NC(N)=S)c2cc(Br)ccc21	-7%	-9%	-6	3.2µM*	3.2µM*	5%
Cc1cccc(OCCn2c(-c3ccco3)nc3ccccc32)c1	?	7%	nt	-2%	16µM*	-2%
Fc1ccccc1NC(=S)Nc1cccc2cnccc12	-61%	-2%[57.1 µM]	-32*	-4%	0%	0%
Cc1ccc(NC(=O)Cn2c(=O)n(Cc3nc(-c4ccccc4)no3)c(=O)c3cc4c(cc32)OCO4)cc1F	14%	10%	nt	nt	nt	nt
Cc1ccc(S(=O)(=O)c2cn(Cc3ccc(F)cc3)c3cc(F)c(F)cc3c2=O)cc1	8%	2%	nt	nt	nt	nt
CCN(CC)c1ccc(NC(=S)NC(=O)C2CCC2)cc1	45µM*	8%	nt	6.3µM*	1.8µM*	-2%
CCOc1ccc2nc(N3CCN(C(=O)C(C)C)CC3)sc2c1	16%[57.1 µM]	1%[57.1 µM]	nt	nt	nt	nt
O=C(NC(=S)Nc1ccc(N2CCOCC2)cc1)c1cccc(Cl)c1Cl	?	1%	1	5µM*	3.2µM*	2%
O=[N+]([O-])c1cc([N+](=O)[O-])c(Oc2ccc(Cl)c3cccnc23)cc1NN1CCCCC1	-3%	-4%	-1	?	6.3µM*	nt
NC1(C(=O)O)CCCCC1	5%[57.1 µM]	2%[57.1 µM]	nt	nt	nt	nt
CC(=O)OC[C@@H]1O[C@H](C/C=N\O[C@@H](C)CN2CCCCc3nc(C)c(C)cc32)C=C[C@@H]1OC(C)=O	nt	nt	3	-9%[10 µM]	14%[10 µM]	nt
COC(=O)c1c(C)[nH]c(C(=O)OCC(=O)NC(C)(C)C)c1C	12%	-5%	0	-6%	14%	-3%
COc1ccc(CN2C(=O)CSC2c2ccncc2)cc1 (stereo not drawn)	12%[11.4 µM]	6%[11.4 µM]	3	5%	-36%	1%
CCSc1nc(-c2ccco2)ccc1C#N	7.9µM*	16%	1	-4%	-29%	0%
Cc1onc(-c2ccccc2Cl)c1C(=O)N/N=C(\N)COc1ccc(Cl)cc1	-8%	-6%	2	1µM*	0.45µM*	1%
O=C1NC(=S)N/C1=C\c1ccc(Oc2ccc(C(F)(F)F)cc2[N+](=O)[O-])c(Cl)c1	14%	1%	0	4%	-3%	-1%
Fc1ccc(CNC(=S)Nc2ccccc2Cl)cc1	-3%[57.1 µM]	-7%	-3	?	11µM*	-4%
O=C(CC1S/C(=N/N=C/C=C/c2ccccc2)NC1=O)Nc1ccc(Cl)c(Cl)c1 (stereo not drawn)	9%	5%	-4	7.9µM*	5.6µM*	-2%
CCn1nc(-c2ccc(C)cc2)nc2c(=O)n(C)c(=O)nc1-2	?	50µM*	nt	nt	nt	nt
N#CCCn1cc(/C=N/O)c(-c2ccccc2)n1	6%	-8%	7	-9%	-15%	2%
Cc1ccc2oc(=O)c3cc(C(=O)Nc4ccc(C)c(F)c4)sc3c2c1	-1%	-1%	nt	nt	nt	nt
Oc1ccc(O)c(Cc2nc3ccccc3s2)c1	5%	1%	0	25µM*	7.1µM*	11%
CCN(CC)C(=O)C[n+]1cccc(/C=N/O)c1	17%[57.1 µM]	-2%[57.1 µM]	2	?	-6%	nt
O=C(Nc1cccc(F)c1)C1CCN(C(=O)c2ccc(Cl)cc2)CC1	9%[57.1 µM]	9%[57.1 µM]	2	18%	68%	0%
SMILES	rTrxR1 inhibitor	TrxR1 substrate	Coupling enz	VP16 counter	RORg inh	GALK inh
COc1ccc(-c2nc3cc(C)ccn3c2NCc2ccc3c(c2)OCO3)cc1	0%	13%	-1	?	7.1µM*	1%
O=C1Nc2ccc(Br)cc2/C1=C/C(=O)c1ccccc1	-7%[11.4 µM]	7%[57.1 µM]	nt	nt	nt	nt
CN(C)/C=N/C(=S)Nc1ccccc1F	-1%[57.1 µM]	8%[57.1 µM]	-1	-2%	-30%	3%
O=C(CSc1ncnc2c1nnn2Cc1ccccc1F)NCC1CCCO1 (stereo not drawn)	15%	2%	3	-29%	13µM*	-2%
O=C(CSCc1ccc(Cl)cc1)Nc1nccs1	16%	6%	-2	0%	14µM*	2%
O=C(/C=C/c1c(F)cccc1Cl)Nc1nc2ccccc2[nH]1	-8%	-6%	-2	?	4.5µM*	-1%
CCc1n[nH]c(=S)n1/N=C/c1cc(Br)c(O)c(OC)c1	?	-6%	-1	-7%	-7%	1%
C=C(C)Cn1c(CN(C)Cc2ccccc2)nc2c1c(=O)n(C)c(=O)n2C	10%	-4%	1	?	?	-2%
COc1ccc(OC)c(C2CC(=O)N3CN(c4ccccc4)CSC3=C2C#N)c1 (stereo not drawn)	?	3%[57.1 µM]	-18	13%	11µM*	1%
CCCCCCC1=Cc2cc(OC)c(OC)cc2C(CC(=O)/C=C/OC)O1 (stereo not drawn)	nt	nt	-1	4%[10 µM]	4%[10 µM]	nt
CC(C)c1ccc(NC(=S)N(C)CCc2ccccn2)cc1	28%[57.1 µM]	15%[57.1 µM]	2	?	?	-3%
COC(=O)c1ccc(C(=O)OC)c(NC(=S)N2CC(C)CC(C)C2)c1 (stereo not drawn)	-11%	30%	2	14%	11µM*	nt
c1ccc(-c2noc(CC3CCCCC3)n2)cc1	5%[57.1 µM]	1%[57.1 µM]	0	-9%	25%	-2%
Cc1ccccc1CSCCC(=O)NCCc1ccccc1	-11%	-4%	2	-2%	24%	0%
CCC1=NN2C(=N)/C(=C\c3cccn3-c3ccc(Br)cc3)C(=O)N=C2S1	25%	2%	7	-13%	0%	-2%
CCC(c1nnc(SCC(=O)NCCc2ccc(OC)c(OC)c2)n1Cc1ccccc1)N(C)C (stereo not drawn)	-29%	-17%	0	8%	4%	0%
O=C(/C=C/c1ccc(Br)cc1)NC(=S)N1CCOCC1	-10%	-3%	2	0.4µM*	0.71µM*	0%
COc1ccc(Cc2nnc(SCC(=O)Nc3nc(C)cs3)o2)cc1	13%	-4%[57.1 µM]	-1	-4%	35µM*	-4%
